Source: PubChem BioAssay (Broad Institute)
T cruzi growth-1 – blocks T. cruzi growth in NIH3T3 culture; T. cruzi beta-gal in NIH3T3, GalScreen luminescence, 90 h; inhibition, % at 8.34 µM; 77,000 compounds, 5.9% hits;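 active = mean inhibition above about 93%, with at least 55% of replicates each passing it, limit read from the data, passing the limit was not always enough; inconclusive = only one of those two conditions holds; inactive = neither condition holds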
Pf Dd2 growth – blocks growth of Plasmodium falciparum Dd2 parasites; 94,000 compounds, 2.3% hits; P. falciparum Dd2 growth, SYBR Green, 72 h; active compounds read low; activity change, % at 10 µM; AID 1159554; in the data active = activity change below about -80%; inconclusive = no clear call, values can overlap the other calls
C diff HTS – inhibitors of Clostridium difficile growth; 86,000 compounds, 0.25% hits; growth activity, negative = inhibition, % at 16 µg/mL (by protocol); AID 1259249; Clostridium difficile clinical isolate growth, OD600, 24 h; active compounds read low;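 active = mean growth activity at or below -80% and every replicate also at or below -80%; inconclusive = mean at or below -80% but some replicate above -80%; inactive = mean growth activity above -80%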
T cruzi growth-2 – blocks T. cruzi growth in NIH3T3 host cells; shares compounds with T cruzi growth-1; T. cruzi beta-gal in NIH3T3, GalScreen luminescence, 90 h; inhibition, % at 8.35 µM; 5,600 compounds, 72% hits; AID 651739;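 active = mean replicate inhibition above about 95% and at least 55% of replicates individually reaching it, limit read from the data; inconclusive = only one of the two criteria is met; inactive = neither criterion is met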
T cruzi growth-3 – Trypanosoma cruzi proliferation inhibition; 5,600 compounds, 21% hits; inhibition, % at 2.09 µM; shares compounds with T cruzi growth-1; T. cruzi beta-gal in NIH3T3, GalScreen luminescence, 90 h;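 active = mean inhibition above about 95%, with at least 55% of replicates also reaching it, limit read from the data; inconclusive = meets just one of the two conditions; inactive = meets neither condition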
NIH3T3 tox – kills mouse NIH/3T3 fibroblasts; shares compounds with T cruzi growth-1; NIH/3T3 viability, CellTiter-Glo ATP luminescence, 90 h; cytotoxicity (signal decrease), % at 8.35 µM; 5,600 compounds, 14% hits;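 active = mean signal decrease across replicates above about 35% based on untreated-well scatter, with enough replicates individually passing, limit read from the data; inconclusive = no rule stated though some were filed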
3T3 cytotox 2 – kills mouse NIH/3T3 fibroblasts | shares compounds with T cruzi growth-1 | NIH/3T3 viability, CellTiter-Glo ATP luminescence, 90 h | inhibition, % at 24.9 µM | 5,600 compounds, 56% hits;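 active = mean loss of cell viability signal at or above a set limit, and enough replicates individually reaching it; inconclusive = meets only the mean limit or only the replicate share; inactive = meets neither condition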
A number is an active result. An excerpt weighted towards active compounds, which were near 6.7% of everything screened.

Results for C[C@H](CO)N1C[C@H](C)[C@H](CN(C)C(=O)CCC(F)(F)F)OCCCC[C@H](C)Oc2ccc(NC(=O)CCCN(C)C)cc2C1=O ?
T cruzi growth-1: inactive; Pf Dd2 growth: inactive; C diff HTS: inactive

How did C[C@@H]1CCCCO[C@@H](CN(C)S(=O)(=O)c2cccs2)[C@H](C)CN([C@@H](C)CO)C(=O)c2cc(NS(=O)(=O)c3ccc(Cl)cc3)ccc2O1 do in these assays?
T cruzi growth-1: 96; Pf Dd2 growth: inactive; C diff HTS: inactive; T cruzi growth-2: 98; T cruzi growth-3: inactive; NIH3T3 tox: inactive; 3T3 cytotox 2: inactive

How did COc1cccc(S(=O)(=O)N(C)C[C@H]2Oc3ncc(C#CCC(C)C)cc3C(=O)N([C@@H](C)CO)C[C@@H]2C)c1 do in these assays?
T cruzi growth-1: inconclusive; Pf Dd2 growth: inactive; C diff HTS: inactive; T cruzi growth-2: 111; T cruzi growth-3: inactive; NIH3T3 tox: inactive; 3T3 cytotox 2: 73

How did O=C(C[C@@H]1C[C@H]2c3cc(NC(=O)NC4CCCC4)ccc3O[C@H]2[C@@H](CO)O1)NCc1ccc(Cl)cc1 do in these assays?
T cruzi growth-1: inactive; Pf Dd2 growth: inactive; C diff HTS: inactive

Results for C[C@H](CO)N1C[C@H](C)[C@@H](CN(C)C)Oc2cc(C#CC3(O)CCCC3)ccc2S1(=O)=O ?
T cruzi growth-1: inactive; Pf Dd2 growth: inactive; C diff HTS: inactive

How did C[C@H]1CN([C@@H](C)CO)C(=O)c2cc(C#Cc3ccccc3)cnc2O[C@@H]1CN(C)C(=O)CN(C)C do in these assays?
T cruzi growth-1: inactive; Pf Dd2 growth: inactive; C diff HTS: inactive

How did Cc1cc(C(=O)Nc2cccc3c2O[C@@H](CN(C)Cc2ccc(C(F)(F)F)cc2)[C@@H](C)CN([C@H](C)CO)C3=O)n(C)n1 do in these assays?
T cruzi growth-1: inactive; Pf Dd2 growth: inactive; C diff HTS: inactive

What do the screens show for `O=C(C[C@H]1C[C@@H]2c3cc(NC(=O)NC4CCCC4)ccc3O[C@@H]2[C@@H](CO)O1)NCc1ccc(Cl)cc1`?
T cruzi growth-1: inconclusive; Pf Dd2 growth: inactive; C diff HTS: inactive; T cruzi growth-2: 103.2; T cruzi growth-3: inactive; NIH3T3 tox: inactive; 3T3 cytotox 2: inactive

How did CN(C)CC(=O)N1[C@H](C#N)[C@@H](c2ccc(C#CC3CC3)cc2)[C@H]1CO do in these assays?
T cruzi growth-1: inactive; Pf Dd2 growth: inactive; C diff HTS: inactive

How did C[C@@H]1CN([C@@H](C)CO)S(=O)(=O)c2ccc(C3=CCCCC3)cc2O[C@H]1CN(C)S(=O)(=O)c1cn(C)cn1 do in these assays?
T cruzi growth-1: inactive; Pf Dd2 growth: inactive; C diff HTS: inactive

Results for CC(C)NC(=O)N1CCCCN2[C@@H](CO)[C@H](c3ccc(C#CC4CC4)cc3)[C@@H]2C1 ?
T cruzi growth-1: inconclusive; Pf Dd2 growth: inactive; C diff HTS: inactive; T cruzi growth-2: inactive; T cruzi growth-3: inactive; NIH3T3 tox: inactive; 3T3 cytotox 2: inactive

Results for Cc1ccc(S(=O)(=O)N(C)C[C@@H]2OCCCC[C@@H](C)Oc3ccc(NC(=O)Nc4ccc(F)cc4)cc3C(=O)N([C@H](C)CO)C[C@H]2C)cc1 ?
T cruzi growth-1: 113.8; Pf Dd2 growth: inactive; T cruzi growth-2: 108.9; T cruzi growth-3: 108.7; NIH3T3 tox: inactive; 3T3 cytotox 2: inactive

Results for CO[C@H]1CN(C)C(=O)c2ccc(NS(C)(=O)=O)cc2OC[C@@H](C)N(Cc2nccs2)C[C@H]1C ?
T cruzi growth-1: inactive; Pf Dd2 growth: inactive

Results for C[C@H](CO)N1C[C@H](C)[C@H](CN(C)S(=O)(=O)c2cccc(F)c2)Oc2cc(Br)ccc2S1(=O)=O ?
T cruzi growth-1: 116.7; Pf Dd2 growth: inactive; C diff HTS: inactive; T cruzi growth-2: 105.6; T cruzi growth-3: inactive; NIH3T3 tox: inactive; 3T3 cytotox 2: 48.5

What do the screens show for `Cc1noc(C)c1NC(=O)N1C[C@@H](O)COC[C@H]2O[C@H](CC(=O)NCC3CC3)CC[C@@H]21`?
T cruzi growth-1: 101.1; C diff HTS: inactive; T cruzi growth-2: inactive; T cruzi growth-3: inactive; NIH3T3 tox: inactive; 3T3 cytotox 2: inactive

How did CO[C@H]1CN(C)C(=O)c2ccc(NC(=O)Cc3ccccc3)cc2OC[C@@H](C)N(C)C[C@@H]1C do in these assays?
T cruzi growth-1: inactive; Pf Dd2 growth: inactive; C diff HTS: inactive

How did C[C@@H]1CN([C@@H](C)CO)C(=O)Cc2cc(NC(=O)CCCCCC(=O)Nc3ccccc3N)ccc2O[C@@H]1CN(C)S(=O)(=O)c1cn(C)cn1 do in these assays?
T cruzi growth-1: inactive; Pf Dd2 growth: inactive; C diff HTS: inactive

What do the screens show for `CC(C)NC(=O)Nc1ccc2c(c1)C(=O)N([C@@H](C)CO)C[C@H](C)[C@H](CN(C)S(=O)(=O)c1ccc(F)cc1)OCCCC[C@H](C)O2`?
T cruzi growth-1: inactive; C diff HTS: inactive

How did C[C@@H]1CN([C@H](C)CO)S(=O)(=O)c2ccc(C#CC3CC3)cc2O[C@H]1CN(C)Cc1ccccc1 do in these assays?
T cruzi growth-1: 126.8; Pf Dd2 growth: inactive; C diff HTS: inactive; T cruzi growth-2: 95.2; T cruzi growth-3: inactive; NIH3T3 tox: inconclusive; 3T3 cytotox 2: 104.6

How did O=C(N[C@H]1CC[C@H](CCNS(=O)(=O)Cc2ccccc2)O[C@H]1CO)c1ccc2c(c1)OCO2 do in these assays?
T cruzi growth-1: inactive; Pf Dd2 growth: inactive

What do the screens show for `C[C@@H]1CCCCO[C@H](CN(C)S(=O)(=O)c2cccs2)[C@H](C)CN([C@H](C)CO)C(=O)c2cc(NS(=O)(=O)c3ccc(Cl)cc3)ccc2O1`?
T cruzi growth-1: 99; Pf Dd2 growth: -87; C diff HTS: inactive; T cruzi growth-2: 102; T cruzi growth-3: 114; NIH3T3 tox: inactive; 3T3 cytotox 2: inactive

Results for CCC(=O)N1[C@H](CO)[C@@H](c2ccc(-c3cccnc3)cc2)[C@@H]1CN(C)C(C)=O ?
T cruzi growth-1: inactive; Pf Dd2 growth: inactive; C diff HTS: inactive

Results for COc1ccc(C#Cc2cnc3c(c2)C(=O)N([C@@H](C)CO)C[C@@H](C)[C@H](CN(C)C(=O)Nc2cccc(OC)c2)O3)cc1 ?
T cruzi growth-1: inconclusive; Pf Dd2 growth: inactive; C diff HTS: inactive; T cruzi growth-2: 109.7; T cruzi growth-3: inactive; NIH3T3 tox: inactive; 3T3 cytotox 2: inactive

What do the screens show for `C[C@@H]1CN([C@H](C)CO)C(=O)c2cc(/C=C/c3ccccc3)cnc2O[C@H]1CN(C)Cc1cccnc1`?
T cruzi growth-1: inactive; Pf Dd2 growth: inactive; C diff HTS: inactive

What do the screens show for `C[C@H]1CCCCO[C@@H](CN(C)C(=O)Nc2ccc(F)cc2)[C@@H](C)CN([C@@H](C)CO)C(=O)c2cc(NC(=O)c3ccccc3)ccc2O1`?
T cruzi growth-1: inconclusive; Pf Dd2 growth: inactive; C diff HTS: inactive; T cruzi growth-2: inconclusive; T cruzi growth-3: inactive; NIH3T3 tox: inactive; 3T3 cytotox 2: inactive

How did CCCNC(=O)N1CC2(CCN(Cc3ccncc3)CC2)c2c(n(C)c3cc(OC)ccc23)[C@H]1CO do in these assays?
Pf Dd2 growth: inactive; C diff HTS: inactive

What do the screens show for `CC(C)C#Cc1ccc2c(c1)O[C@H](CN(C)Cc1cncnc1)[C@@H](C)CN([C@@H](C)CO)S2(=O)=O`?
T cruzi growth-1: inactive; Pf Dd2 growth: inactive; C diff HTS: inactive
